Screens deposited in PubChem by National Center for Advancing Translational Sciences (NCATS).
An excerpt weighted towards active compounds, which were near 21% of everything screened.
Pf growth 96h: P. falciparum growth inhibition at 96 hour, primary screen for plastid delayed-death inhibitors | P. falciparum luciferase reporter growth, 96 h | 320,000 compounds, 6.9% hits | Potency, µM (series often up to 28.7 µM), without a hit: at the top dose activity change, negative = inhibition, actives largely listed as inhibitors; further: potency means the concentration at half of the fitted maximal effect; on the % scale 0 is the no-effect control and ±100 the full control effect
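Parasite growth measured via integrated firefly luciferase reporter in P. falciparum. Infected erythrocytes at 2% hematocrit, 0.05% parasitemia final were treated 96 hours at 37 C under 5% CO2, and luminescence was read.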
Shiga toxin inh: Shiga toxin inhibition. Vero cells, Shiga toxin protein synthesis inhibition reporter. inhibition, % at 38.7 µM. 290,000 compounds, 9.2% hits. AID 2315; in the data active means inhibition mostly above about 28%, no sharp cut-off; inactive means mostly below about 43%; further: 0% is about no effect
NS1 function inh: blocks influenza NS1 protein function | Potency, µM (series often up to 46.1 µM), without a hit: at the highest dose activity, positive = more growth | 270,000 compounds, 0.4% hits | AID 2326; calls by dose curve; further: potency means the concentration at half of the fitted maximal effect; actives are rising curves; nearly all actives have a fitted effect of over 50% in size
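Recovery from NS1-induced slow growth read by OD600 in budding yeast switched to galactose assay medium (pH 6.0, -URA) at 1:100 dilution. Compound 23 nl per well; the matching strain lacking NS1 serves as control.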
Pf growth 48h: P. falciparum growth inhibition at 48 hours (one generation). P. falciparum luciferase growth in erythrocytes, 48 h. Potency, µM (titrated, usually from 28.7 µM), without a hit: top-dose activity change, negative = inhibition, hits mostly inhibitors. 310,000 compounds, 5.9% hits. AID 504832; further: potency means the concentration at half of the fitted maximal effect; on the % scale 0 is the no-effect control and ±100 the full control effect
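In quantitative HTS format, infected erythrocytes bearing luciferase-reporter parasites were treated for a single generation at 37 C. Luminescence after adding detection reagent served as the growth measure.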
Sm TGR block: S. mansoni TGR enzyme inhibition | purified TGR, DTNB reduction, TNB absorbance 405 nm | AID 485364 | Q962Y6 | Potency, µM (titrated, usually from 114 µM), for the others: at the highest dose activity change, negative = inhibition, most hits filed as inhibitors | 360,000 compounds, 3% hits; further: potency means the concentration at half of the fitted maximal effect; on the % scale 0 is the no-effect control and ±100 the full control effect; nearly all actives have a fitted effect of over 60% in size
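TGR 20 nM + NADPH 100 uM (dispensed conc.), cpd preinc 15 min RT; start with NADPH (500 uM addition) then DTNB (15 mM addition). Kinetic TNB absorbance, 405 nm filter. Four-parameter Hill fit across titration.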
CHX counter: affects cycloheximide protein synthesis inhibition readout, counter-screen | cell reporter, cycloheximide protein synthesis inhibition counterscreen | max response, % | 300,000 compounds, 12% hits | AID 2314; in the data active means max response mostly above about 13%, no sharp cut-off; inactive means mostly below about 14%; further: read at 38.3 µM for the half of the compounds with a filed dose; 0% is about no effect
Numbers without * were called inactive; i = inactive; u = inconclusive; x = not tested or not shown; [ ] = another dose, or the depositor's remark. Unless noted, the call rests on the fitted dose curve; in most records, active means well fitted curve in the direction sought with a large enough effect; inconclusive means small, poorly fitted or top-dose-only effect, or another doubt; inactive means no such curve, though single readings can be large; an effect the other way counts as inactive or inconclusive.

SMILES | Pf growth 96h | Shiga toxin inh | NS1 function inh | Pf growth 48h | Sm TGR block | CHX counter
Cc1ccc2c(CN(C)Cc3cccc(F)c3)cc(=O)oc2c1 | 82% | 88* | -5% | 100% | 4% | 30*
CNC(=O)c1cc(Nc2nnc(-c3ccc(O)cc3)c3ccccc23)ccc1OC | 23% | -12 | -1% | u | 1% | -4
CC(=O)c1cc2c(=O)c3cc(C)ccc3oc2nc1C | 130% | 121* | -60% | 112% | -4% | 30*
Cc1cc(C)c2nc(N3CCC(C(=O)NCc4ccccn4)CC3)sc2c1 | 0% | 68 | x | 9% | 3% | 47*
C=CCOc1cccc(/C=N/NC(=O)CC(=O)NC2CCCCC2)c1 | u | -30 | 11% | 2% | -6% | -2
CC(=O)N(C)c1ccc(N=Nc2c(C)[nH]n(-c3ccccc3)c2=O)cc1 | 12µM* | -9 | 3% | u | -2% | -1
COc1ccc2oc(=O)cc(CN(C)Cc3ccccc3)c2c1 | u | -5 | -9% | u | 4% | -4
Cc1sc2nc(CN3CCCCC3)nc(Cl)c2c1C | u | 14 | 4% | 6% | 50µM* | 15*
CCOC(=O)CSc1nc2sc3c(c2c(=O)n1-c1ccc(OC)cc1)CCN(C)C3 | 1.5µM* | -3 | 7% | 1.9µM* | -17% | -3
CCN(CC)S(=O)(=O)c1ccc(C)c(NC(=S)NC2CCCCC2)c1 | u | -4 | -2% | 15µM* | -20% | -4
COc1ccc(Nc2nc(N)nc(CSC(=S)N3CCN(C)CC3)n2)cc1 | u | 19 | 2% | 17% | 30% | 17*
Cc1c(C(N)=O)sc(N)c1C(=O)OC(C)C | 10% | 11 | 2% | 0% | 0% | 2
CCC/C(O)=C1\C(=O)CC(c2ccccc2)CC1=NCCc1c(C)[nH]c2ccc(C)cc12 (stereo unspecified) | u | 12 | -10% | 1.9µM* | 3% | -1
COc1ccc2c(c1)c(C(=O)N/N=C/c1cn(C)c3ccccc13)c(C)n2C | -10% | -14 | 6% | -20% | 0% | 0
Cc1occc1-c1nnc(SCC(=O)Nc2nc(C(C)(C)C)cs2)o1 | x | 50* | 7% | 44% | -17% | 27*
O=C(O)CN1CCN(CC(=O)O)CC(=O)[O][Hg][O]C(=O)C1 | x | x | -61% | x | x | x
Cc1ccc2c(c1)Oc1ccc(NC(=O)CCCl)cc1C(=O)N2 | 0.29µM* | -7 | x | u | 0% | -4
Cc1cc(C)c2c(=O)cc(CSCC(=O)Nc3ccccc3Cl)[nH]c2c1 | x | x | x | x | 3% | x
CCOc1ccc(-n2nc3ccc(NC(=O)Cc4ccccc4)cc3n2)cc1 | x | x | x | x | 1% | x
CC1Cc2ccccc2N1C(=O)c1ccc2c(c1)nnn2C (stereo unspecified) | x | -19 | 2% | 7% | -3% | -4
O=C(NC1CCOCC1)C1CCC(=O)N(Cc2cccc(C(F)(F)F)c2)C1 (stereo unspecified) | 80% | 8 | 8% | 15% | 1% | -2
CC(=O)N1CC[C@@H]2CC(=O)CC[C@@H]21 | x | i | x | x | x | 1
O=C(CCC(=O)N1CCOc2ccccc21)NC1CCCCCC1 | 9% | 13 | -5% | -14% | -14% | 6.6*
CC1CCN(C(=O)CCCC(=O)N2CCC(C)CC2)CC1 | u | 24* | 5% | 8% | -27% | 19
Cn1c(=O)c(N)c2c3c(c(Br)ccc31)C(=O)c1ccccc1-2 | u | -7 | -3% | u | 13µM* | 2
SMILES | Pf growth 96h | Shiga toxin inh | NS1 function inh | Pf growth 48h | Sm TGR block | CHX counter
CCN(CC(=O)Nc1ccc(NC(C)=O)cc1)CC(=O)Nc1cc(C)on1 | 20% | x | x | 8% | 5% | x
CC(C(=O)O)c1ccc2c(c1)Cc1cccnc1O2 (stereo unspecified) | 1.5µM* | x | x | -7% | x | x
CC1=C(C(=O)NCc2ccccc2Cl)C2(CCCCCC2)OC1=O | x | x | x | x | 8% | x
CCOc1ccc(S(=O)(=O)Nc2cccc(C(=O)NCC(c3ccc(OC)cc3)N3CCOCC3)c2)cc1 (stereo unspecified) | u | -15 | -37% | -11% | 3% | 5
O=C(O)C[C@H](Cc1ccc2c(c1)OCO2)C(=O)O | x | x | 3% | x | x | x
Clc1nc(CN2CCCCC2)nc2sc3c(c12)CCCC3 | u | 30 | x | -10% | 20µM* | 31
CCOC(=O)c1cccc(N2C(=O)C3C(C2=O)C2C=CC3C23CC3)c1 (stereo unspecified) | x | -19 | 4% | -13% | -1% | 7
CC(C)CN(CCCNC(=O)Cn1ncc2c3ccccc3n(C)c2c1=O)CC(C)C | x | x | x | x | -2% | x
CC(=O)c1ccc(N2CCN(C(=S)NCc3ccco3)CC2)cc1 | 13µM* | 24 | x | -4% | 5% | 0
CCOc1ccc(S(=O)(=O)N2CCCCC2)cc1NC(=O)CCc1ccc(OC)cc1 | 10µM* | x | x | 13µM* | -11% | x
Cn1cccc1Cc1nnc(SCC(N)=O)n1CCc1ccccc1 | u | -13 | -9% | 2% | -25% | -3
CCOC(=O)/C(=C\C=C1/Sc2cc(OCC)c(OCC)cc2N1CC)C(C)=O | u | 14 | 21% | u | -6% | -2
COc1ccccc1C(=O)NCCC(=O)Nc1ccc(S(=O)(=O)N2CC(C)CC(C)C2)cc1 (stereo unspecified) | 15µM* | x | x | u | -1% | x
CCOC(=O)c1ccc(NC(=O)c2cn3c4c(ccc(Cl)c4c2=O)OC(C)C3)cc1 (stereo unspecified) | x | x | x | x | -11% | x
CCOC(=O)c1cccc(NC(=O)NCc2ccc3c(c2)CCN3C(=O)CC)c1 | x | x | x | x | 3% | x
Cc1cc(OCC(=O)O/N=C(\N)c2ccccc2)cc(C)c1Cl | 51% | 9 | 9% | u | -20% | 5
S=C(Nc1ccccc1)Nc1ccc(Cl)cc1Cl | 88% | 139* | 10% | 65% | 25µM* | 29*
COc1ccc(-c2nc3ccc(C(=O)NCC(OC)OC)cc3nc2-c2ccc(OC)c(OC)c2)cc1OC | 13% | -4 | -4% | 4.1µM* | 6% | 1
